In PubChem BioAssay AID1159580 (chemical genetic matrix, 2015):
Where “and” joins values, the source holds several entries; their conditions need not be identical. Identical values can stand only once. About 2,000 (36%) of roughly 5,500 compounds were called active. Another 18% or so got no clear call; they are omitted. Rule as the data show it: active = normalized growth mostly below about 0.91 (no sharp cut-off); inconclusive = no clear call, values can overlap the other calls; inactive = mostly above about 0.92. The list shows a part of the results.

Assay: chemical genetic growth profiling, strain panel (AID 1159580);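 also: tested at 20 µM; growth read once vehicle control cultures reached saturation at 30 °C; 1 = growth at the plate median or of vehicle wells; lower values mean less growth of the strain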
Conditions: growth OD
[1] = S. cerevisiae deletion strains, locus YCL061C, strain MRC1, stronger effect = lower value
[2] = S. cerevisiae deletion strains, locus YHR030C, strain SLT2, stronger effect = lower value
[3] = S. cerevisiae deletion strains, locus YHR079C, strain IRE1, stronger effect = lower value
[4] = S. cerevisiae deletion strains, locus YJL095W, strain BCK1, stronger effect = lower value
[5] = S. cerevisiae deletion strains, locus YJL187C, strain SWE1, stronger effect = lower value
[6] = S. cerevisiae deletion strains, locus YJR066W, strain TOR1, stronger effect = lower value
[7] = S. cerevisiae deletion strains, locus YLR113W, strain HOG1, stronger effect = lower value
[8] = S. cerevisiae deletion strains, locus YNL183C, strain NPR1, stronger effect = lower value
[9] = S. cerevisiae deletion strains, locus YOR231W, strain MKK1, stronger effect = lower value
[10] = S. cerevisiae deletion strains, locus YPL256C, strain CLN2, stronger effect = lower value

Measured: normalized growth

O=C(Nc1ccc(C(=O)O)c(O)c1)c1ccccc1
inactive: S. cerevisiae deletion strains, locus YAL021C, strain ccr4, stronger effect = lower value 0.968 | S. cerevisiae deletion strains, locus YAL026C, strain drs2, stronger effect = lower value 0.982 | S. cerevisiae deletion strains, locus YAL030W, strain snc1, stronger effect = lower value 0.952 | S. cerevisiae deletion strains, locus YBL061C, strain skt5, stronger effect = lower value 0.977 | S. cerevisiae deletion strains, locus YBR009C, strain hhf1, stronger effect = lower value 0.97 | S. cerevisiae deletion strains, locus YBR023C, strain chs3, stronger effect = lower value 0.991 | S. cerevisiae deletion strains, locus YBR171W, strain sec66, stronger effect = lower value 0.968 | S. cerevisiae deletion strains, locus YBR231C, strain swc5, stronger effect = lower value 0.972 | S. cerevisiae deletion strains, locus YBR279W, strain paf1, stronger effect = lower value 0.989 | S. cerevisiae deletion strains, locus YCL011C, strain gbp2, stronger effect = lower value 0.979 | S. cerevisiae deletion strains, locus YCL016C, strain dcc1, stronger effect = lower value 0.979 | [1] 0.989 | S. cerevisiae deletion strains, locus YCL069W, strain vba3, stronger effect = lower value 0.987 | S. cerevisiae deletion strains, locus YCR088W, strain abp1, stronger effect = lower value 0.987 | S. cerevisiae deletion strains, locus YDL005C, strain med2, stronger effect = lower value 0.978 | S. cerevisiae deletion strains, locus YDL040C, strain nat1, stronger effect = lower value 0.976 | S. cerevisiae deletion strains, locus YDR001C, strain nth1, stronger effect = lower value 0.964 | S. cerevisiae deletion strains, locus YDR069C, strain doa4, stronger effect = lower value 0.974 | S. cerevisiae deletion strains, locus YDR137W, strain rgp1, stronger effect = lower value 0.916 | S. cerevisiae deletion strains, locus YDR159W, strain sac3, stronger effect = lower value 0.985 | S. cerevisiae deletion strains, locus YDR195W, strain ref2 0.952 | S. cerevisiae deletion strains, locus YDR297W, strain sur2, stronger effect = lower value 0.976 | S. cerevisiae deletion strains, locus YDR334W, strain swr1, stronger effect = lower value 0.942 | S. cerevisiae deletion strains, locus YDR335W, strain msn5, stronger effect = lower value 0.972 | S. cerevisiae deletion strains, locus YDR392W, strain spt3, stronger effect = lower value 0.986 | S. cerevisiae deletion strains, locus YEL003W, strain gim4, stronger effect = lower value 0.974 | S. cerevisiae deletion strains, locus YEL037C, strain rad23, stronger effect = lower value 0.992 | S. cerevisiae deletion strains, locus YEL061C, strain CIN8 (second series), stronger effect = lower value 0.976 | S. cerevisiae deletion strains, locus YER015W, strain faa2, stronger effect = lower value 0.968 | S. cerevisiae deletion strains, locus YER016W, strain bim1, stronger effect = lower value 0.979 | S. cerevisiae deletion strains, locus YER111C, strain swi4, stronger effect = lower value 0.992 | S. cerevisiae deletion strains, locus YER155C, strain BEM2 (second series), stronger effect = lower value 0.967 | S. cerevisiae deletion strains, locus YFR010W, strain ubp6, stronger effect = lower value 0.963 | S. cerevisiae deletion strains, locus YGL167C, strain pmr1, stronger effect = lower value 0.989 | S. cerevisiae deletion strains, locus YGL173C, strain kem1, stronger effect = lower value 0.967 | S. cerevisiae deletion strains, locus YGL227W, strain vid30, stronger effect = lower value 0.974 | S. cerevisiae deletion strains, locus YGL240W, strain doc1, stronger effect = lower value 0.977 | S. cerevisiae deletion strains, locus YGL253W, strain hxk2, stronger effect = lower value 0.986 | S. cerevisiae deletion strains, locus YHR013C, strain ard1, stronger effect = lower value 0.962 | S. cerevisiae deletion strains, locus YHR027C, strain rpn1, stronger effect = lower value 0.964 | [2] 0.937 | [3] 0.939 | S. cerevisiae deletion strains, locus YHR142W, strain chs7, stronger effect = lower value 0.968 | S. cerevisiae deletion strains, locus YJL092W, strain hpr5, stronger effect = lower value 0.999 | S. cerevisiae deletion strains, locus YJL095W, strain BCK1 (second series), stronger effect = lower value 0.981 | [4] 0.976 | S. cerevisiae deletion strains, locus YJL115W, strain asf1, stronger effect = lower value 0.974 | S. cerevisiae deletion strains, locus YJL129C, strain trk1, stronger effect = lower value 0.999 | S. cerevisiae deletion strains, locus YJL154C, strain vps35, stronger effect = lower value 0.965 | S. cerevisiae deletion strains, locus YJL164C, strain tpk1, stronger effect = lower value 0.983 | S. cerevisiae deletion strains, locus YJL166W, strain qcr8, stronger effect = lower value 0.973 | [5] 0.984 | [6] 0.908 | S. cerevisiae deletion strains, locus YKL160W, strain elf1, stronger effect = lower value 0.981 | S. cerevisiae deletion strains, locus YKR026C, strain gcn3, stronger effect = lower value 0.99 | S. cerevisiae deletion strains, locus YKR091W, strain srl3, stronger effect = lower value 0.984 | S. cerevisiae deletion strains, locus YLL001W, strain dnm1, stronger effect = lower value 0.983 | S. cerevisiae deletion strains, locus YLL026W, stronger effect = lower value 0.958 | S. cerevisiae deletion strains, locus YLL041C, strain sdh2, stronger effect = lower value 0.979 | S. cerevisiae deletion strains, locus YLR027C, strain aat2, stronger effect = lower value 0.968 | [7] 0.974 | S. cerevisiae deletion strains, locus YLR221C, strain rsa3, stronger effect = lower value 0.984 | S. cerevisiae deletion strains, locus YLR258W, strain gsy2, stronger effect = lower value 0.987 | S. cerevisiae deletion strains, locus YLR262C, strain YPT6 (second series), stronger effect = lower value 0.938 | S. cerevisiae deletion strains, locus YLR320W, strain mms22, stronger effect = lower value 0.973 | S. cerevisiae deletion strains, locus YLR342W, strain FKS1, stronger effect = lower value 0.978 | S. cerevisiae deletion strains, locus YLR357W, strain rsc2, stronger effect = lower value 1 | S. cerevisiae deletion strains, locus YLR370C, strain arc18, stronger effect = lower value 0.975 | S. cerevisiae deletion strains, locus YLR384C, strain iki3, stronger effect = lower value 0.962 | S. cerevisiae deletion strains, locus YML120C, strain ndi1, stronger effect = lower value 0.986 | S. cerevisiae deletion strains, locus YMR058W, strain fet3, stronger effect = lower value 0.984 | S. cerevisiae deletion strains, locus YMR125W, strain sto1, stronger effect = lower value 0.984 | S. cerevisiae deletion strains, locus YMR129W, stronger effect = lower value 0.989 | S. cerevisiae deletion strains, locus YMR205C, strain PFK2, stronger effect = lower value 0.969 | S. cerevisiae deletion strains, locus YMR231W, strain pep5, stronger effect = lower value 0.984 | S. cerevisiae deletion strains, locus YNL071W, strain lat1, stronger effect = lower value 0.978 | [8] 0.92 | S. cerevisiae deletion strains, locus YNL209W, strain ssb2, stronger effect = lower value 0.957 | S. cerevisiae deletion strains, locus YNL248C, strain rpa49, stronger effect = lower value 0.986 | S. cerevisiae deletion strains, locus YNL322C, strain KRE1 (second series), stronger effect = lower value 0.97 | S. cerevisiae deletion strains, locus YNR049C, strain mso1, stronger effect = lower value 0.967 | S. cerevisiae deletion strains, locus YOR001W, strain rrp6, stronger effect = lower value 0.982 | S. cerevisiae deletion strains, locus YOR070C, strain gyp1, stronger effect = lower value 0.976 | S. cerevisiae deletion strains, locus YOR080W, strain dia2, stronger effect = lower value 0.975 | S. cerevisiae deletion strains, locus YOR083W, strain WHI5, stronger effect = lower value 0.984 | S. cerevisiae deletion strains, locus YOR106W, strain vam3, stronger effect = lower value 0.989 | [9] 0.941 | S. cerevisiae deletion strains, locus YOR265W, strain rbl2, stronger effect = lower value 0.988 | S. cerevisiae deletion strains, locus YOR270C, strain vph1, stronger effect = lower value 0.972 | S. cerevisiae deletion strains, locus YOR290C, strain snf2, stronger effect = lower value 0.99 | S. cerevisiae deletion strains, locus YPL051W, strain arl3, stronger effect = lower value 0.981 | S. cerevisiae deletion strains, locus YPL078C, strain atp4, stronger effect = lower value 0.97 | S. cerevisiae deletion strains, locus YPL106C, strain sse1, stronger effect = lower value 0.918 | S. cerevisiae deletion strains, locus YPL240C, strain hsp82, stronger effect = lower value 0.982 | [10] 0.963

S=C(NCc1ccccc1)Nc1ccc(Cl)c(Cl)c1
inactive: S. cerevisiae deletion strains, locus YBR229C, strain ROT2, stronger effect = lower value 0.948 | S. cerevisiae deletion strains, locus YDL101C, strain DUN1, stronger effect = lower value 0.935 | S. cerevisiae deletion strains, locus YDR150W, strain NUM1, stronger effect = lower value 0.917 | S. cerevisiae deletion strains, locus YGR052W, strain FMP48, stronger effect = lower value 0.878 | S. cerevisiae deletion strains, locus YHR082C, strain KSP1, stronger effect = lower value 0.839 | S. cerevisiae deletion strains, locus YHR087W, strain rtc3, stronger effect = lower value 0.964 | [4] 0.841 | S. cerevisiae deletion strains, locus YJR043C, strain POL32, stronger effect = lower value 0.978 | [6] 0.845 | S. cerevisiae deletion strains, locus YJR075W, strain HOC1, stronger effect = lower value 0.897 | S. cerevisiae deletion strains, locus YKL171W, strain NNK1, stronger effect = lower value 0.807 | S. cerevisiae deletion strains, locus YLR058C, strain SHM2 (second series), stronger effect = lower value 0.938 | [7] 1.06 | S. cerevisiae deletion strains, locus YMR219W, strain ESC1, stronger effect = lower value 0.962 | [8] 0.846 | S. cerevisiae deletion strains, locus YNL207W, strain RIO2, stronger effect = lower value 0.829 | S. cerevisiae deletion strains, locus YNL322C, strain KRE1, stronger effect = lower value 0.977 | S. cerevisiae deletion strains, locus YOR119C, strain RIO1, stronger effect = lower value 0.77 | [9] 0.862 | [10] 0.916
active: S. cerevisiae deletion strains, locus YAL013W, strain DEP1, stronger effect = lower value 0.884 | [1] 0.866 | S. cerevisiae deletion strains, locus YEL061C, strain CIN8, stronger effect = lower value 0.835 | S. cerevisiae deletion strains, locus YGR078C, strain PAC10, stronger effect = lower value 0.9 | [2] 0.382 and 0.745 | [3] 0.861 | [5] 0.891 | S. cerevisiae deletion strains, locus YKL190W, strain CNB1, stronger effect = lower value 0.68 | S. cerevisiae deletion strains, locus YKL203C, strain TOR2, stronger effect = lower value 0.803 | S. cerevisiae deletion strains, locus YLR039C, strain RIC1, stronger effect = lower value 0.482 | S. cerevisiae deletion strains, locus YLR085C, strain ARP6, stronger effect = lower value 0.332 | S. cerevisiae deletion strains, locus YLR262C, strain YPT6, stronger effect = lower value 0.701 | S. cerevisiae deletion strains, locus YML094W, strain GIM5, stronger effect = lower value 0.677 | S. cerevisiae deletion strains, locus YMR263W, strain SAP30, stronger effect = lower value 0.846 | S. cerevisiae deletion strains, locus YNL153C, strain GIM3, stronger effect = lower value 0.907 | S. cerevisiae deletion strains, locus YNL298W, strain CLA4 (second series), stronger effect = lower value 0.548 | S. cerevisiae deletion strains, locus YNR030W, strain Alg12, stronger effect = lower value 0.701 | S. cerevisiae deletion strains, locus YOL006C, strain TOP1, stronger effect = lower value 0.251 | S. cerevisiae deletion strains, locus YPL055C, strain LGE1, stronger effect = lower value 0.689 | S. cerevisiae deletion strains, locus YPL241C, strain CIN2, stronger effect = lower value 0.691 | S. cerevisiae deletion strains, locus YPR135W, strain CTF4, stronger effect = lower value 0.471 | S. cerevisiae strains, strain wild type, stronger effect = lower value 0.828

O=P(O)(O)C(O)(Cc1cccnc1)P(=O)(O)O
inactive: [2] 0.969 | [3] 0.963 | [4] 0.969 | [6] 0.936 | [7] 0.919 | [8] 0.897 | [9] 0.966 | [10] 0.933
